CYP2C9 inh = blockers of cytochrome P450 2C9 activity – biochemical, luminescence, ADME assay, primary screen | P11712 | CYP2C9 Supersomes, luciferin-H conversion | inhibition, % at 5 µM | 96,000 compounds, 20% hits | AID 777, 2007;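 active = blocking of liver enzyme CYP2C9 beyond about 50% at 5 µM, limit read from the data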
PLAP act = PLAP enzyme activators, biochemical, luminescence, HTS; activation fold at 20 µM; 96,000 compounds, 1.2% hits; Alkaline phosphatase, placental type (Homo sapiens), P05187; purified PLAP enzyme, luminescent substrate read-out; hits give high values; in the data active = activation fold above about 2
CYP2C19 activ = human CYP2C19 activators, primary screen, biochemical, luminescence; 96,000 tested, under 10 active; activation factor at 5 µM; Cytochrome P450 2C19 (Homo sapiens), P33261; recombinant CYP2C19, luciferin-H EGE luminescence; hits give high values; 0 = fully inhibited enzyme, 1 = untreated enzyme;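 active = activation factor of at least 2 at 5 µM in the primary screen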
Target sequence (P33261 whole entry, looked up): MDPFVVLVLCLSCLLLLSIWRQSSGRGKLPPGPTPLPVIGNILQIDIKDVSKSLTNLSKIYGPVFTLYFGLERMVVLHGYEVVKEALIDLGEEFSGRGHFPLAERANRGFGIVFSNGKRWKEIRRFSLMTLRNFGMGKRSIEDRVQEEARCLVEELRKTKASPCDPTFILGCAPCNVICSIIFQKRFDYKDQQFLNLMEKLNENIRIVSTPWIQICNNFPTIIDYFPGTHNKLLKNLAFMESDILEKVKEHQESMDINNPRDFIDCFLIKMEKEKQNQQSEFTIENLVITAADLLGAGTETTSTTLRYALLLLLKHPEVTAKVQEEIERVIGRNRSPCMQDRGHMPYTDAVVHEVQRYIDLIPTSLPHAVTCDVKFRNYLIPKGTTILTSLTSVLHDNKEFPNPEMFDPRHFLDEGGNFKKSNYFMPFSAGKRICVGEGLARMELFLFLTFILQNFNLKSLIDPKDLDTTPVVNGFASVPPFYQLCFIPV
CYP2C9 act = human CYP2C9 activators, primary screen, biochemical, luminescence. 96,000 compounds, 1.4% hits. activation factor at 5 µM. Cytochrome P450 2C9 (Homo sapiens), P11712. recombinant CYP2C9, luciferin-H conversion; hits give high values; factor 1 = untreated enzyme, 0 = blocked;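 active = activation factor of 2 or more for CYP2C9 at a 5 µM dose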
CYP2C19 inhib = blockers of cytochrome P450 2C19 activity – biochemical, luminescence, ADME assay, primary screen; P33261; CYP2C19 Supersomes, luciferin-H EGE luminescence, 30 min; inhibition, % at 5 µM; 96,000 compounds, 21% hits; AID 778, 2007;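 active = CYP2C19 inhibition above a set limit at 5 µM in the primary screen, cut at about 50% in these data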
Of the large screens only hits and unclear results are named; the others gave an inactive call. Most compounds without a hit are left out; they make up all but 31% or so of the library.

CCc1ccc2c(CN3CCN(S(=O)(=O)c4ccc5c(c4)OCCO5)CC3)cc(=O)oc2c1	CYP2C9 inh 53
O=S(=O)(Cc1ccc(Cl)cc1)CC(O)COCc1ccccc1 (stereo not given)	none
COc1ccc(S(=O)(=O)N(CCCN2CCCC2=O)Cc2cc3c(C)cc(C)cc3[nH]c2=O)cc1	CYP2C9 inh 94, CYP2C19 inhib 65
CCOc1ccc(CSC(=N)N)cc1[N+](=O)[O-]	none
Cn1c(COc2ccc(Cl)cc2)nnc1SCc1ncc(-c2ccccc2)o1	none
COc1ccc(Nc2nc(-c3cccs3)cs2)cc1	none
COc1ccc(OC)c(NC(=O)C2CCCN2C(=O)C2CCC(C)CC2)c1 (stereo not given)	CYP2C9 inh 57, CYP2C19 inhib 53
Cc1ccc([N+](=O)[O-])cc1N=C(c1cccc(Br)c1)N1CCOCC1	CYP2C9 inh 51.8, CYP2C19 inhib 64.4
CC(=O)c1cc2c(cc1NC(=O)CSc1nnc(C)s1)OCO2	none
COc1ccc(Cl)cc1S(=O)(=O)n1nnc2ccccc21	none
COC(=O)C(NC(=O)C(C)Oc1ccccc1)C(C)C (stereo not given)	none
Cc1ccc(C(=O)O/N=C/c2c(N3CCOCC3)n(C)c3ccccc23)cc1	CYP2C9 inh 84.0, CYP2C19 inhib 67.5
COc1cc2c(cc1OC)CN(C(=O)c1ccc(OC)c(S(=O)(=O)N3CCOCC3)c1)CC2	none
CCOc1ccc(NC(=O)CNc2ccc(C)cc2Cl)cc1	CYP2C19 inhib 77.7
CC(C(=O)Nc1nc2ccccc2[nH]1)N1C(=O)C2CC=CCC2C1=O (stereo not given)	PLAP act 2
CCCCC1CC(C)(C(=O)CSc2nc3ccccc3s2)OC1=O (stereo not given)	CYP2C9 inh 78
COCc1cc(C)nc(SCC(=O)Nc2cccc(C)c2C)c1C#N	none
Cc1cccc2cc(CN(Cc3ccco3)C(=O)Nc3cccc(C#N)c3)c(Cl)nc12	CYP2C9 inh 95, CYP2C19 inhib 62
CCCc1nnc(SCC(=O)N2CCCCC2)n1CC1CCCO1 (stereo not given)	none
Cc1csc(=N)n1-c1ccc(Cl)cc1	none
CCC(C)(C(=O)NC1CCCCC1)N(C)C(=O)c1ccccn1 (stereo not given)	none
O=C(NCC1CCCO1)c1onc(CSc2cccc(Cl)c2)c1C(=O)O (stereo not given)	CYP2C9 inh 55
Fc1ccccc1N1CCN(Cc2nc(-c3ccccc3)no2)CC1	none
CCOc1ccc(OCCOCCN2CCc3ccccc3C2)cc1	none
O=C(NCc1ccccc1)c1ccc(-c2ccccc2F)o1	CYP2C19 inhib 62
N#Cc1cc([N+](=O)[O-])ccc1Oc1cccc(/C=N/NC(=O)c2cccc(Cl)c2)c1	none
Cc1ccc(-n2nnnc2SCc2nnc(-c3ccccc3Br)o2)cc1	none
Cc1ccc(S(=O)(=O)Nc2nc(C)c(NC(=O)Nc3ccc(Cl)cc3Cl)s2)cc1	CYP2C9 inh 61
N#Cc1c(NCCCO)nc(NCc2ccccc2)c2c1CCN(Cc1ccccc1)C2	CYP2C9 inh 100
Cc1[nH]nc2cn[nH]c12	none
Cc1nc(SCC(=O)N2CCc3ccccc32)n[nH]1	none
CCOc1ccc(NC(=O)Nc2cc(C)ccc2F)cc1	CYP2C19 inhib 74.7
Cc1nnc(SCC(=O)Nc2ccc3c(c2)OCCO3)n1N	none
Cc1cc2ccccc2c(=O)n1CC(=O)NCc1ccco1	CYP2C9 act 2.6, CYP2C19 inhib 53.6
COc1ccc(/C=C2\CCCC3C2=NN(C(=O)COC(=O)CNC(=O)c2ccccc2)C3c2ccc(OC)cc2)cc1 (stereo not given)	CYP2C9 inh 74
Cc1cccc(C(=O)N2CCN(c3ccc([N+](=O)[O-])c(N4CCOCC4)c3)CC2)c1	CYP2C9 inh 54
CC1(C)CC(CCNC(=O)c2ccc(-n3cnnn3)cc2)CC(C)(C)N1	none
CCOc1ccc(CCNC(=O)c2cc3ccccn3n2)cc1OCC	none
Cc1nnc(NC(=O)CSc2nnc(Cc3ccccc3)n2Cc2ccccc2)s1	none
CC(C)c1ccc(C(=O)CC2(O)C(=O)N(CN3CCOCC3)c3ccccc32)cc1 (stereo not given)	CYP2C19 inhib 78
O=C1c2ccccc2C(=O)N1CCCSc1nc2ccccc2o1	none
COc1ccc(OC)c(C(O)c2nc3ccccc3n2C(C)C)c1 (stereo not given)	CYP2C19 inhib 74
COc1ccc(C2N=C(Nc3ccc(C)cc3)Nc3nc(C)cc(=O)n32)cc1 (stereo not given)	none
Cc1cc(S(=O)(=O)N(Cc2ccc3c(c2)OCO3)CC2CCCO2)ccc1-n1cnnn1 (stereo not given)	CYP2C9 inh 69.2, CYP2C19 inhib 94.8

Screens from PubChem.
